Source: PubChem BioAssay AID1159580 (chemical genetic matrix, 2015)
The whole screen tested about 5,500 compounds, of which about 2,000 (36%) were called active. Not shown: some 18% with an inconclusive outcome. Cut-off read from the data, not from the text of the source: active = normalized growth mostly below about 0.91 (no sharp cut-off); inconclusive = no clear call, values can overlap the other calls; inactive = mostly above about 0.92. The list shows a part of the results.

Experiment: chemical genetic growth profiling, strain panel (AID 1159580);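 note: tested at 20 µM; growth read once vehicle control cultures reached saturation at 30 °C; 1 = growth at the plate median or of vehicle wells; lower values mean less growth of the strain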
Conditions: growth OD
[1] = S. cerevisiae deletion strains, locus YHR030C, strain SLT2, hits give low values
[2] = S. cerevisiae deletion strains, locus YJL187C, strain SWE1, hits give low values

Measured: normalized growth

COC(=O)Nc1nc2ccc(S(=O)c3ccccc3)cc2[nH]1 (centres undefined)
inactive: S. cerevisiae deletion strains, locus YAL021C, strain ccr4, hits give low values 1.01 | S. cerevisiae deletion strains, locus YAL026C, strain drs2, hits give low values 0.986 | S. cerevisiae deletion strains, locus YAL030W, strain snc1, hits give low values 0.997 | S. cerevisiae deletion strains, locus YBL061C, strain skt5, hits give low values 0.995 | S. cerevisiae deletion strains, locus YBR009C, strain hhf1, hits give low values 0.999 | S. cerevisiae deletion strains, locus YBR023C, strain chs3, hits give low values 0.993 | S. cerevisiae deletion strains, locus YBR171W, strain sec66, hits give low values 0.971 | S. cerevisiae deletion strains, locus YBR231C, strain swc5, hits give low values 0.993 | S. cerevisiae deletion strains, locus YBR279W, strain paf1, hits give low values 0.994 | S. cerevisiae deletion strains, locus YCL011C, strain gbp2, hits give low values 1.01 | S. cerevisiae deletion strains, locus YCL016C, strain dcc1, hits give low values 1.01 | S. cerevisiae deletion strains, locus YCL061C, strain MRC1, hits give low values 0.994 | S. cerevisiae deletion strains, locus YCL069W, strain vba3, hits give low values 0.988 | S. cerevisiae deletion strains, locus YCR088W, strain abp1, hits give low values 0.998 | S. cerevisiae deletion strains, locus YDL005C, strain med2, hits give low values 0.994 | S. cerevisiae deletion strains, locus YDL040C, strain nat1, hits give low values 1 | S. cerevisiae deletion strains, locus YDR001C, strain nth1, hits give low values 0.983 | S. cerevisiae deletion strains, locus YDR069C, strain doa4, hits give low values 0.99 | S. cerevisiae deletion strains, locus YDR137W, strain rgp1, hits give low values 0.996 | S. cerevisiae deletion strains, locus YDR159W, strain sac3, hits give low values 0.966 | S. cerevisiae deletion strains, locus YDR195W, strain ref2 0.969 | S. cerevisiae deletion strains, locus YDR297W, strain sur2, hits give low values 0.997 | S. cerevisiae deletion strains, locus YDR334W, strain swr1, hits give low values 0.983 | S. cerevisiae deletion strains, locus YDR335W, strain msn5, hits give low values 0.973 | S. cerevisiae deletion strains, locus YDR392W, strain spt3, hits give low values 1 | S. cerevisiae deletion strains, locus YEL003W, strain gim4, hits give low values 0.962 | S. cerevisiae deletion strains, locus YEL037C, strain rad23, hits give low values 0.993 | S. cerevisiae deletion strains, locus YEL061C, strain CIN8 (second series), hits give low values 0.983 | S. cerevisiae deletion strains, locus YER015W, strain faa2, hits give low values 0.995 | S. cerevisiae deletion strains, locus YER016W, strain bim1, hits give low values 0.986 | S. cerevisiae deletion strains, locus YER111C, strain swi4, hits give low values 0.986 | S. cerevisiae deletion strains, locus YER155C, strain BEM2 (second series), hits give low values 0.953 | S. cerevisiae deletion strains, locus YFR010W, strain ubp6, hits give low values 0.988 | S. cerevisiae deletion strains, locus YGL167C, strain pmr1, hits give low values 0.984 | S. cerevisiae deletion strains, locus YGL173C, strain kem1, hits give low values 0.991 | S. cerevisiae deletion strains, locus YGL227W, strain vid30, hits give low values 0.986 | S. cerevisiae deletion strains, locus YGL240W, strain doc1, hits give low values 0.967 | S. cerevisiae deletion strains, locus YGL253W, strain hxk2, hits give low values 0.998 | S. cerevisiae deletion strains, locus YHR013C, strain ard1, hits give low values 1.02 | S. cerevisiae deletion strains, locus YHR027C, strain rpn1, hits give low values 0.989 | [1] 1.03 | S. cerevisiae deletion strains, locus YHR079C, strain IRE1, hits give low values 1.02 | S. cerevisiae deletion strains, locus YHR142W, strain chs7, hits give low values 0.994 | S. cerevisiae deletion strains, locus YJL092W, strain hpr5, hits give low values 0.984 | S. cerevisiae deletion strains, locus YJL095W, strain BCK1 (second series), hits give low values 1 | S. cerevisiae deletion strains, locus YJL095W, strain BCK1, hits give low values 0.972 | S. cerevisiae deletion strains, locus YJL115W, strain asf1, hits give low values 0.985 | S. cerevisiae deletion strains, locus YJL129C, strain trk1, hits give low values 0.981 | S. cerevisiae deletion strains, locus YJL154C, strain vps35, hits give low values 0.987 | S. cerevisiae deletion strains, locus YJL164C, strain tpk1, hits give low values 1.01 | S. cerevisiae deletion strains, locus YJL166W, strain qcr8, hits give low values 0.975 | [2] 0.984 | S. cerevisiae deletion strains, locus YJR066W, strain TOR1, hits give low values 0.975 | S. cerevisiae deletion strains, locus YKL160W, strain elf1, hits give low values 0.99 | S. cerevisiae deletion strains, locus YKR026C, strain gcn3, hits give low values 0.979 | S. cerevisiae deletion strains, locus YKR091W, strain srl3, hits give low values 1 | S. cerevisiae deletion strains, locus YLL001W, strain dnm1, hits give low values 0.976 | S. cerevisiae deletion strains, locus YLL026W, hits give low values 1 | S. cerevisiae deletion strains, locus YLL041C, strain sdh2, hits give low values 0.99 | S. cerevisiae deletion strains, locus YLR027C, strain aat2, hits give low values 0.989 | S. cerevisiae deletion strains, locus YLR113W, strain HOG1, hits give low values 0.982 | S. cerevisiae deletion strains, locus YLR221C, strain rsa3, hits give low values 1.01 | S. cerevisiae deletion strains, locus YLR258W, strain gsy2, hits give low values 0.984 | S. cerevisiae deletion strains, locus YLR262C, strain YPT6 (second series), hits give low values 0.987 | S. cerevisiae deletion strains, locus YLR320W, strain mms22, hits give low values 1 | S. cerevisiae deletion strains, locus YLR342W, strain FKS1, hits give low values 0.991 | S. cerevisiae deletion strains, locus YLR357W, strain rsc2, hits give low values 0.993 | S. cerevisiae deletion strains, locus YLR370C, strain arc18, hits give low values 0.998 | S. cerevisiae deletion strains, locus YLR384C, strain iki3, hits give low values 0.986 | S. cerevisiae deletion strains, locus YML120C, strain ndi1, hits give low values 0.998 | S. cerevisiae deletion strains, locus YMR058W, strain fet3, hits give low values 0.993 | S. cerevisiae deletion strains, locus YMR125W, strain sto1, hits give low values 0.982 | S. cerevisiae deletion strains, locus YMR129W, hits give low values 0.99 | S. cerevisiae deletion strains, locus YMR205C, strain PFK2, hits give low values 0.982 | S. cerevisiae deletion strains, locus YMR231W, strain pep5, hits give low values 0.98 | S. cerevisiae deletion strains, locus YNL071W, strain lat1, hits give low values 0.994 | S. cerevisiae deletion strains, locus YNL183C, strain NPR1, hits give low values 0.971 | S. cerevisiae deletion strains, locus YNL209W, strain ssb2, hits give low values 1.01 | S. cerevisiae deletion strains, locus YNL248C, strain rpa49, hits give low values 1.01 | S. cerevisiae deletion strains, locus YNL322C, strain KRE1 (second series), hits give low values 0.998 | S. cerevisiae deletion strains, locus YNR049C, strain mso1, hits give low values 0.977 | S. cerevisiae deletion strains, locus YOR001W, strain rrp6, hits give low values 0.982 | S. cerevisiae deletion strains, locus YOR070C, strain gyp1, hits give low values 0.999 | S. cerevisiae deletion strains, locus YOR080W, strain dia2, hits give low values 0.974 | S. cerevisiae deletion strains, locus YOR083W, strain WHI5, hits give low values 0.991 | S. cerevisiae deletion strains, locus YOR106W, strain vam3, hits give low values 1 | S. cerevisiae deletion strains, locus YOR231W, strain MKK1, hits give low values 1 | S. cerevisiae deletion strains, locus YOR265W, strain rbl2, hits give low values 0.992 | S. cerevisiae deletion strains, locus YOR270C, strain vph1, hits give low values 1 | S. cerevisiae deletion strains, locus YOR290C, strain snf2, hits give low values 1.01 | S. cerevisiae deletion strains, locus YPL051W, strain arl3, hits give low values 0.993 | S. cerevisiae deletion strains, locus YPL078C, strain atp4, hits give low values 0.963 | S. cerevisiae deletion strains, locus YPL106C, strain sse1, hits give low values 0.99 | S. cerevisiae deletion strains, locus YPL240C, strain hsp82, hits give low values 1 | S. cerevisiae deletion strains, locus YPL256C, strain CLN2, hits give low values 1.01

COC(=O)c1cccc(NC(=O)CC2C(=O)NCCN2C(=O)c2cccs2)c1 (centres undefined)
inactive: S. cerevisiae deletion strains, locus YAL013W, strain DEP1, hits give low values 1.02 | S. cerevisiae deletion strains, locus YBR229C, strain ROT2, hits give low values 1.02 | S. cerevisiae deletion strains, locus YDL101C, strain DUN1, hits give low values 1 | S. cerevisiae deletion strains, locus YDL134C, strain PPH21, hits give low values 1.04 | S. cerevisiae deletion strains, locus YDR150W, strain NUM1, hits give low values 0.982 | S. cerevisiae deletion strains, locus YEL061C, strain CIN8, hits give low values 1.01 | S. cerevisiae deletion strains, locus YGR078C, strain PAC10, hits give low values 1.01 | [1] 1.07 | S. cerevisiae deletion strains, locus YHR087W, strain rtc3, hits give low values 0.987 | [2] 0.989 | S. cerevisiae deletion strains, locus YJR043C, strain POL32, hits give low values 1.02 | S. cerevisiae deletion strains, locus YJR075W, strain HOC1, hits give low values 1.01 | S. cerevisiae deletion strains, locus YLR039C, strain RIC1, hits give low values 1.02 | S. cerevisiae deletion strains, locus YLR058C, strain SHM2 (second series), hits give low values 0.996 | S. cerevisiae deletion strains, locus YLR085C, strain ARP6, hits give low values 0.997 | S. cerevisiae deletion strains, locus YLR262C, strain YPT6, hits give low values 1.08 | S. cerevisiae deletion strains, locus YML094W, strain GIM5, hits give low values 0.993 | S. cerevisiae deletion strains, locus YMR219W, strain ESC1, hits give low values 1.01 | S. cerevisiae deletion strains, locus YMR263W, strain SAP30, hits give low values 0.958 | S. cerevisiae deletion strains, locus YMR307W, strain GAS1, hits give low values 1.01 | S. cerevisiae deletion strains, locus YNL128W, strain TEP1, hits give low values 1.01 | S. cerevisiae deletion strains, locus YNL153C, strain GIM3, hits give low values 1.01 | S. cerevisiae deletion strains, locus YNL298W, strain CLA4 (second series), hits give low values 1.04 | S. cerevisiae deletion strains, locus YNL322C, strain KRE1, hits give low values 1 | S. cerevisiae deletion strains, locus YNR030W, strain Alg12, hits give low values 1.03 | S. cerevisiae deletion strains, locus YPL055C, strain LGE1, hits give low values 0.941 | S. cerevisiae deletion strains, locus YPL241C, strain CIN2, hits give low values 1.01 | S. cerevisiae deletion strains, locus YPR135W, strain CTF4, hits give low values 1.1 | S. cerevisiae strains, strain wild type, hits give low values 1.02
